Source: PubChem BioAssay
Shown are actives, neighbours in structure and some others; about 3.3% of the full set was active somewhere.
PriA SSB inh: K. pneumoniae PriA-SSBct interaction inhibition; AlphaScreen SSBct-PriA binding, biotinylated peptide; inhibition, % at 33 µM; 430,000 tested, 0.6% active; in the data active = inhibition mostly above about 37%, no sharp cut-off; inactive = mostly below about 20%
Anthrax LF inh2: anthrax lethal factor protease inhibition. multiplex microsphere protease cleavage assay, LF. P15917. inhibition, % at 10 µM. 360,000 tested, 0.12% active. AID 588501
MazEF act: increases E. coli MazEF RNase cleavage of RNA | activation, % at 20 µM | P0AE70 | FAM/BHQ RNA-DNA oligo cleavage fluorescence, 5 h | AID 504720 | 350,000 tested, 0.32% active; in the data active = activation above about 50%
BoNT-F LC inh: blocks Botulinum neurotoxin F light chain protease. inhibition, % at 10 µM. AID 588497. 360,000 tested, 0.22% active. Multiplex microsphere protease cleavage assay, flow cytometry; in the data active = inhibition above about 35%, passing the limit was not always enough; inconclusive = no clear call, values can overlap the other calls
Autofluor counter: compound fluorescence in toxin protease inhibitor counterscreen; AID 624483; compound autofluorescence counterscreen, microsphere flow cytometry; hits give high values; fluorescence intensity (test concentration not listed); 360,000 tested, 3.1% active; in the data active = fluorescence intensity above about 16000; inconclusive = no clear call, values can overlap the other calls
BoNT A protease: inhibitors of Botulinum neurotoxin A light chain protease. multiplex microsphere protease substrate cleavage, flow cytometry. inhibition, % at 10 µM. 360,000 tested, 0.17% active. AID 588499
Each line names hits and unclear results; the compound was inactive in the other large screens. Cut-off read from the data, not from the text of the source, unless noted: active = inhibition above about 30%; inconclusive = no clear call, values can overlap the other calls; inactive = below that.

COC(=O)Nc1ccc(S(=O)(=O)N(C)C)cc1	Autofluor counter 20816
O=C(NCCN1CCN(c2ccccc2)CC1)C(=O)Nc1ccccc1Cl	none (no result: Anthrax LF inh2, MazEF act, BoNT-F LC inh, Autofluor counter, BoNT A protease)
O=C(Nc1nc2c(ccc3ccccc32)s1)c1ccno1	none (no result: Anthrax LF inh2, MazEF act, BoNT-F LC inh, Autofluor counter, BoNT A protease)
COc1ccc(-c2nnc(NC(=O)c3ccccc3Cl)s2)c(OC)c1	none (no result: Anthrax LF inh2, MazEF act, BoNT-F LC inh, Autofluor counter, BoNT A protease)
COc1ccc(-n2nnnc2SCC(=O)Nc2ncc(Cc3ccccc3)s2)cc1	none (no result: Anthrax LF inh2, MazEF act, BoNT-F LC inh, Autofluor counter, BoNT A protease)
CC(NC(=O)c1ccc(F)cc1)C(c1cccs1)N1CCN(C)CC1 (configuration not stated)	Autofluor counter 21892
COc1cccc(NC(=O)Nc2ccccc2-c2cn3ccsc3n2)c1OC	none (no result: Anthrax LF inh2, MazEF act, BoNT-F LC inh, Autofluor counter, BoNT A protease)
COCCn1c(COc2ccccc2)nnc1SCC(N)=O	Autofluor counter 21005, BoNT A protease inconclusive
CCOc1ccc(S(=O)(=O)N2CCN(S(=O)(=O)c3ccc(OCC)cc3)C(C)C2)cc1 (configuration not stated)	Autofluor counter 17504
Cc1cccc(-c2noc(CCCC(=O)N3CCOCC3)n2)c1	Autofluor counter 21401
COc1ccc(C(=O)COC(=O)CCN=C2NS(=O)(=O)c3ccccc32)cc1OC	Autofluor counter 20801
COc1ccc(N(CC(=O)Nc2ccc(C)cn2)S(=O)(=O)c2c(C)noc2C)cc1	Autofluor counter 17199
CCOc1ccc(N(CC(=O)Nc2ccc(OC)cc2)S(=O)(=O)c2c(C)noc2C)cc1	none
CCNC(=S)NNC(=O)c1cccn(Cc2ccc(Cl)cc2Cl)c1=O	Autofluor counter 22212, BoNT A protease inconclusive
Nc1nnnn1/N=C/c1ccccc1OCc1ccc(Cl)cc1Cl	Autofluor counter 22215 (no result: PriA SSB inh)
CCCCOC(=O)c1ccc(NC(=O)c2ocnc2C)cc1	Autofluor counter 24702, BoNT A protease inconclusive
O=C(O)c1cccc(N2C(=O)/C(=C/c3ccc(SCc4ccc(Cl)cc4)o3)SC2=S)c1	MazEF act 573.5
COc1ccc(Nc2nc(N3CCCC3)c3ccccc3n2)cc1	PriA SSB inh 35
Cc1ccc(C2CC(=O)c3cnc(N4CCc5ccccc5C4)nc3C2)cc1 (configuration not stated)	Autofluor counter 19424, BoNT A protease inconclusive
Cn1c(-c2ccc3c(c2)OCO3)cnc1NCc1ccccc1Cl	none
O=C(NN=Cc1cc(Cl)ccc1O)c1ccncc1	PriA SSB inh 67 (no result: Anthrax LF inh2, MazEF act, BoNT-F LC inh, Autofluor counter, BoNT A protease)
CC(C)CSc1ncc(-c2cccc(C(F)(F)F)c2)cn1	Autofluor counter 19690, BoNT A protease inconclusive
O=C(c1ccccc1)c1cn(CC(=O)N2CCCc3ccccc32)c2ccccc12	none
COc1ccc(-c2cc3nc(C)cc(C)n3n2)cc1	Autofluor counter 20324
Cc1ccccc1C(C(=O)NC1CCCC1)N(C(=O)Cc1cccs1)c1ccc2c(c1)OCCO2 (configuration not stated)	none
COc1ccc(Cl)cc1NC(=O)CSc1nccn1C1CCCC1	none (no result: Anthrax LF inh2, MazEF act, BoNT-F LC inh, Autofluor counter, BoNT A protease)
CCn1c(SCC(=O)N2CCCC2)nc2ccccc2c1=O	Autofluor counter 19212
Cc1csc(NC(=O)CC2CSc3nc4c(cnn4-c4ccc(F)cc4)c(=O)n32)n1 (configuration not stated)	none (no result: Anthrax LF inh2, MazEF act, BoNT-F LC inh, Autofluor counter, BoNT A protease)
Cc1sc2nc(SCC(=O)c3cccs3)n(Cc3ccco3)c(=O)c2c1C	Autofluor counter 22489
CCOC(=O)c1ccc2c(c1)nc(-c1ccccn1)n2CC	none
CCN1CCc2nc(NC(=O)c3ccccc3)sc2C1	Autofluor counter 18645
Cc1ccc(N(CC(=O)NN=Cc2cc(C)n(-c3ccccc3C)c2C)S(C)(=O)=O)cc1	none (no result: Anthrax LF inh2, MazEF act, BoNT-F LC inh, Autofluor counter, BoNT A protease)
O=C1OC(Nc2ncccn2)c2ccccc21 (configuration not stated)	none
CCn1c(CCn2ccnc2C)n[nH]c1=S	Autofluor counter 18972, BoNT A protease inconclusive
COc1ccc2oc(=O)c(C(=O)N3CCN(c4ccccn4)CC3)cc2c1	none (no result: Anthrax LF inh2, MazEF act, BoNT-F LC inh, Autofluor counter, BoNT A protease)
COc1cc(C(=O)O)ccc1OCc1c(C)noc1C	Autofluor counter 21283
COC(=O)CN[C@@H](c1ccccc1Cl)c1cc(Br)ccc1NS(=O)(=O)c1ccc(C)cc1	none (no result: Anthrax LF inh2, MazEF act, BoNT-F LC inh, Autofluor counter, BoNT A protease)
C/C(CC(=O)Nc1ccc2c(c1)OCO2)=N\NC(=O)c1ccc(N)cc1	none (no result: PriA SSB inh)
CCOC(=O)c1c(SCC(=O)Nc2ccc(F)c([N+](=O)[O-])c2)nc(=O)[nH]c1C	none (no result: Anthrax LF inh2, MazEF act, BoNT-F LC inh, Autofluor counter, BoNT A protease)
O=C(NCCO)c1cccc(Nc2nc(-c3ccccc3)c3cc(Cl)ccc3n2)c1	Autofluor counter 20185
Cc1noc(C)c1CC(=O)Nc1cnc2ccnn2c1	none (no result: Anthrax LF inh2, MazEF act, BoNT-F LC inh, Autofluor counter, BoNT A protease)
CCOC(=O)C1CCCN(CC(O)COc2ccccc2C(C)=O)C1 (configuration not stated)	Autofluor counter 22881
O=C(Cc1c(F)cccc1Cl)NCC(O)(c1ccccc1)C(F)(F)F (configuration not stated)	none (no result: Anthrax LF inh2, MazEF act, BoNT-F LC inh, Autofluor counter, BoNT A protease)
CCCCNC(=S)NNC(=O)c1csc(C)c1	Autofluor counter 22322
O=C(c1cnn2c(C(F)F)cc(-c3ccccc3)nc12)N1CCOCC1	Autofluor counter 21284
Cc1ccc(S(=O)(=O)N2CCN(CC(=O)Nc3ccccc3Cl)CC2)cc1	none
O=C1OC(Nc2cc(Br)cc3cccnc23)c2ccccc21 (configuration not stated)	PriA SSB inh 74.0
CC(NC(=O)c1csc2ccccc12)C1CCCO1 (configuration not stated)	Autofluor counter 16909, BoNT A protease inconclusive
O=C(c1cnn2c(C(F)(F)F)cc(-c3ccc4c(c3)OCO4)nc12)N1CCCC1	Autofluor counter 21315, BoNT A protease inconclusive
Cc1nc2c(n1O)CCC/C2=N\O	none (no result: PriA SSB inh)
CCOC(=O)C1=C(C)OC(N)=C(C#N)C1c1ccccc1 (configuration not stated)	none
C[C@@H]1C(=O)N2CCCc3cc(NC(=O)C(=O)NCCN4CCOCC4)cc1c32	none (no result: Anthrax LF inh2, MazEF act, BoNT-F LC inh, Autofluor counter, BoNT A protease)
CC(C)(C)c1ccc(NC(=O)N2CCn3cccc3C2c2cccs2)cc1 (configuration not stated)	none (no result: Anthrax LF inh2, MazEF act, BoNT-F LC inh, Autofluor counter, BoNT A protease)
Cc1cc(O)ccc1NC(=O)C[C@H](NCc1ccccc1)C(=O)O	none (no result: Anthrax LF inh2, MazEF act, BoNT-F LC inh, Autofluor counter, BoNT A protease)
Cc1cc2ncn(-c3ncnc4sc(C)c(C)c34)c2cc1C	none
COc1ccc(CCN=c2c([N+](=O)[O-])nn(-c3cccc(C)c3)n2O)cc1OC	BoNT-F LC inh 40
CC(N=Cc1cccc(O)c1O)c1ccccc1 (configuration not stated)	Autofluor counter 22938
Clc1ccccc1C=NNC1=Nc2cccc3cccc1c23	none (no result: Anthrax LF inh2, MazEF act, BoNT-F LC inh, Autofluor counter, BoNT A protease)
CCOc1ccc(NC(c2ccccn2)c2ccc3cccnc3c2O)cc1 (configuration not stated)	none (no result: Anthrax LF inh2, MazEF act, BoNT-F LC inh, Autofluor counter, BoNT A protease)
Cc1nc(CCNC(=O)C2CCC(=O)N(CCc3cccc(F)c3)C2)sc1C (configuration not stated)	none
Cc1ccc(-c2nnc(NCCCO)c3ccccc23)cc1C	none (no result: Anthrax LF inh2, MazEF act, BoNT-F LC inh, Autofluor counter, BoNT A protease)
C/C(CC(=O)Nc1ccc2c(c1)OCO2)=N\NC(=O)OC(C)(C)C	BoNT-F LC inh 42 (no result: PriA SSB inh)
OCCN(Cc1ccccc1)Cc1cccc(C(F)(F)F)c1	Autofluor counter 23013
COc1ccc(CN2C(=O)CCC2(C)C(=O)NCc2cccnc2)c(OC)c1 (configuration not stated)	Autofluor counter 22905, BoNT A protease inconclusive
CC(=O)Nc1ccc2nc(NC(=O)c3ccc4ncsc4c3)sc2c1	none (no result: Anthrax LF inh2, MazEF act, BoNT-F LC inh, Autofluor counter, BoNT A protease)
